These results are taken from ChEMBL document CHEMBL3988442, “University of Dundee, Small-Polar-MMV Screening Library” (2021).

In assay [1] the target is T1, Aspartate--tRNA(Asp/Asn) ligase (Mycobacterium tuberculosis (strain ATCC 25618 / H37Rv)) (UniProt P9WFW3). Also: in the data most compounds retested in dose-response had high values.
T1 sequence (whole entry): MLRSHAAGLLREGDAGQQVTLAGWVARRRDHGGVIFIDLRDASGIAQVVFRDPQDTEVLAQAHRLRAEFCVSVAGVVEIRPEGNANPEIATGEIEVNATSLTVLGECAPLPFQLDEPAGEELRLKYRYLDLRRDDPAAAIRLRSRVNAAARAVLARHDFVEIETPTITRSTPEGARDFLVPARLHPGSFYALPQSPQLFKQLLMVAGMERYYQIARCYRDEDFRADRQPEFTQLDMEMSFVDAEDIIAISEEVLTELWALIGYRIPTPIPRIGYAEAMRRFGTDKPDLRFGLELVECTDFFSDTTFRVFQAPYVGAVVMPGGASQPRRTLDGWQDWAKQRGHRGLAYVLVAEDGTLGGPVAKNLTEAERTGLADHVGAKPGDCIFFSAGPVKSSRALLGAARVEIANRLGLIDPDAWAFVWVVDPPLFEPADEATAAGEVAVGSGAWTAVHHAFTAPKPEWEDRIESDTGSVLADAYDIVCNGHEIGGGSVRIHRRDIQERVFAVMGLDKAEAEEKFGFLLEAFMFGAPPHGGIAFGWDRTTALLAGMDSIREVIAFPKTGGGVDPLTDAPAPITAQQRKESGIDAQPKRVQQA
As to the kind of experiment: Assay for Asp RNA synthetase-1 from Mycobacterium tuberculosis. Format: functional. Also on record: scale not given: direction of the effect not stated beside the values. As to conditions: 30 µM.

Assay [2] concerns the target Shiga toxin 2 (Escherichia coli O157:H7) (UniProt P09385+P09386). In words: E. coli 0.157:H7 Shiga Toxin SOP - stx2 screening assay. It is filed as functional. Also on record: scale not given: direction of the effect not stated beside the values. As to conditions: 30 µM.

Consider `Cn1nnc2c1C(COCc1ccccn1)CN(C(=O)c1cccs1)C2` (configuration not stated), for which the Percent Effect turned out to be 0.388% in assay [1] and 13.7% in assay [2].
The like results for `CCn1cc(NC(=O)C2CCN(CCOC(C)C)CC2)cn1` were, in that order, 2.5% and 17.1%.
The like results for `CC(C)(C)n1ncc2c1NC(=O)CC2c1ccccc1` (configuration not stated) were, in that order, -5% and 22%.
The like results for `c1cc(-c2cnccn2)cc(-c2ccn(CCN3CCCC3)n2)c1` were, in that order, 1.97% and -29.3%.
With `CCN(CC1CCOC1)C(=O)c1ccccc1N1CCOCC1` (configuration not stated), the Percent Effect is -0.562% in assay [1] and 23.4% in assay [2].
The like results for `CC(=O)N1CCN(C(=O)NCc2csc(Br)c2)CC1` were, in that order, 0.204% and 5.42%.
The like results for `CNC(=O)[C@H]1C[C@@H]2CN(S(=O)(=O)c3ccccc3)C[C@@H]2N1C` were, in that order, -3.51% and -39.6%.
In the case of `COc1ccc(C(C)NC(=O)Cn2ccc(=O)n(C)c2=O)cc1OC` (configuration not stated), the Percent Effect in assay [1] was 2.15%; in assay [2], -8.59%.
Take `Cc1cnc(CN2CCCC2c2noc(C)n2)cn1` (configuration not stated): the values for the Percent Effect in assay [1] and in assay [2] were 0.514% and 4.6%, respectively.
In the case of `O=C(NCC1CCOC1)c1csc(-c2cccc(Cl)c2)n1` (configuration not stated), the Percent Effect was 0.759% in assay [1] and 5.81% in assay [2].
The like results for `COCCN1CCCC12CCN(C(=O)CC1CCCC1)CC2` were, in that order, -1.62% and -6.17%.
Turning to `Cc1nnc(NC(=O)NC2CCOc3ccccc32)s1` (configuration not stated), the Percent Effect in assay [1] is 1.16%; in assay [2], -1.42%.
Take `CNC(=O)[C@@]12CCO[C@@H]1CCN(S(=O)(=O)c1cccc(C)c1)C2`: the Percent Effect in assay [1] was -4.6%; in assay [2], 9.63%.
The matching figures for `CC(=O)N1CCN(CCNS(=O)(=O)c2ccc(C)c(F)c2)CC1`: -1.95% and 5.72%.
The like results for `CS(=O)(=O)NCC1CCCN(C(=O)c2cc3ccccc3o2)C1` (configuration not stated) were, in that order, 3.19% and -22%.
The like results for `O=C1COC2(CCN(C(=O)c3ccco3)CC2)CN1Cc1ccccn1` were, in that order, -2.5% and -3.41%.
For the molecule `CC1CN(C)CCN1C(=O)c1ccn(-c2cccc(Cl)c2)n1` (configuration not stated), the Percent Effect in assay [1] was -2.06%; in assay [2], -4.97%.
For `CCc1nc2n(n1)CC(NCc1ccnc(-c3ccccc3)n1)CC2` (configuration not stated), the Percent Effect in assay [1] is -7.45%; in assay [2], 5.5%.
The like results for `Cc1ncc2c(n1)CN(Cc1noc(C3CC3)n1)CC2` were, in that order, 0.182% and -46.9%.
On to `Cn1cc(CCNC(=O)CCc2ccc3c(c2)OCO3)cn1`, for which the values for the Percent Effect in assay [1] and in assay [2] were 1.25% and 21.4%, respectively.
Consider `Cn1cc(-c2csc(CN3CCOCC3)n2)cn1`, for which the Percent Effect in assay [1] was -7.74%; in assay [2], 2.01%.
Turning to `c1cc(OCc2ccc3c(c2)OCCO3)ccc1CNC1CC1`, the Percent Effect in assay [1] is -1.05%; in assay [2], -54.3%.
The like results for `O=C(Cn1c(=O)n(Cc2ccco2)c2ncccc21)Nc1ccccn1` were, in that order, 8.2% and 3.73%.
The like results for `O=C1CC[C@H]2[C@H](CCN2C(=O)C2CCCO2)N1Cc1ccncc1` (some centres not stated) were, in that order, 3.48% and -64%.
The like results for `O=C(NCc1cc(O)ncn1)C1CCOc2ccccc2C1` (configuration not stated) were, in that order, -6.23% and 16%.
On to `N#Cc1ccc(CN2CCC(c3ccnn3CCO)CC2)cc1`, for which the Percent Effect in assay [1] stood at 1.21%; in assay [2], 23.2%.
For `CC(=O)NCc1ccc(C(=O)N2CCCCC2Cn2cccn2)o1` (configuration not stated), the Percent Effect in assay [1] was 0.175%; in assay [2], -2.7%.
The matching figures for `Cc1cc(C(C)C(=O)N2CCCN(Cc3cscn3)CC2)c(C)o1` (configuration not stated): -4.75% and 19.4%.
As for `CC(C)CCN(C)C(=O)c1nc(S(C)(=O)=O)n2ccccc12`, the values for the Percent Effect in assay [1] and in assay [2] were -3.39% and 26.2%, respectively.
The matching figures for `CN(C(=O)Cn1nc(-c2ccc(F)cc2)ccc1=O)C1CCS(=O)(=O)C1` (configuration not stated): 3.06% and 1.8%.
Regarding `Fc1ccc(CCN2CCC(c3nnc(-c4cccnc4)o3)CC2)cc1`, the Percent Effect in assay [1] was 4.51%; in assay [2] it was -76.7%.
The like results for `Cn1cc(-c2csc(N3CCN(C(=O)OC(C)(C)C)CC3)n2)cn1` were, in that order, 0.501% and -1.73%.
The matching figures for `Cc1nn(-c2ccccc2)c(C)c1CNC1CCc2ncnn2C1` (configuration not stated): -2.94% and 4.77%.
The like results for `COCCC(=O)N1CCn2c(COCC3CC3)cnc2C1C` (configuration not stated) were, in that order, 3.62% and 5.04%.
Take `CC(C)CC(=O)N1C[C@@H]2CCN(c3ncccn3)C[C@@H]2C1`: the Percent Effect in assay [1] is 4.21%; in assay [2], -21.6%.
The like results for `COC(CNC(=O)N1CCC(n2cncn2)CC1)c1ccccc1` (configuration not stated) were, in that order, -3.54% and 7.26%.
The like results for `c1coc(-c2noc(CN3CCCC(Cn4cncn4)C3)n2)c1` (configuration not stated) were, in that order, -6.28% and -10.4%.
Turning to `Cc1cc2c(=O)n3c(nc2s1)CCN(Cc1cnc(C(C)C)nc1)CC3`, the Percent Effect in assay [1] came out at 6.6%; in assay [2], 14.8%.
For the molecule `CCOc1ccc(Cl)c(C(=O)N2CCN(CCO)CC2)n1`, the Percent Effect came to 0.455% in assay [1] and 15.7% in assay [2].
The like results for `CNC(=O)C1CCN(C(=O)c2cccn2Cc2cccs2)CC1` were, in that order, 0.91% and 11.1%.
The matching figures for `CCc1nc(C2CCCN2CCCS(=O)(=O)c2ccccc2)no1` (configuration not stated): -4.39% and -9.14%.
For `c1cnnc(N2CCCC2CNCc2cnc(N3CCCC3)nc2)c1` (configuration not stated), the Percent Effect was 0.626% in assay [1] and -6.77% in assay [2].
For `Cc1nc(C2CCCN2Cc2nnc(C3CC3)o2)no1` (configuration not stated), the Percent Effect turned out to be 1.34% in assay [1] and 20% in assay [2].
Consider `Cc1nn(C)cc1CCC(=O)N1CCCC(n2cncn2)C1` (configuration not stated), for which the values for the Percent Effect in assay [1] and in assay [2] were -2.1% and 12.3%, respectively.
In the case of `CCC1=N[C@@]2(CC[C@@H]3CN(C(=O)NCc4ccccc4)C[C@@H]32)C(=O)N1`, the figures for the Percent Effect in assay [1] and in assay [2] were 1.75% and 5.39%, respectively.
The matching figures for `Cc1ccc(NC2CCN(C(=O)c3cccn3C)CC2)nn1`: -9.26% and -60.3%.
The like results for `O=C1CC(c2ccc(C(=O)O)cc2)c2ncn(-c3cccc(F)c3)c2N1` (configuration not stated) were, in that order, 7.81% and -17.3%.
The like results for `COc1cc(C)nc(N2CCN(C(=O)CCc3nccs3)CC2)n1` were, in that order, 2.87% and -3.5%.
`CC(Cn1cccn1)NC(=O)NCc1cccs1` (configuration not stated): the Percent Effect was -7.69% in assay [1] and -7.84% in assay [2].
On to `CCc1nnc2n1CCN(C(=O)CN(C)Cc1ccccc1)C2`, for which the Percent Effect in assay [1] is -3.23%; in assay [2], 15.9%.
Consider `Cc1cc(NC(=O)NCCc2ccsc2)n(C)n1`, for which the Percent Effect in assay [1] was -9.16%; in assay [2] it was -21.1%.
